Assay results as given in PubChem BioAssay AID624483 (NMMLSC, 2012).
The whole screen tested about 360,000 compounds, of which about 11,000 (3.1%) were called active. Inconclusive results (about 2%) are left out. Cut-off read from the data, not from the text of the source: active = fluorescence intensity above about 16000; inconclusive = no clear call, values can overlap the other calls; inactive = below that. The sample as a whole holds a higher share of actives than the screen did.

assay: compound fluorescence in toxin protease inhibitor counterscreen, primary screen, artefact control for toxin protease inhibitor project, biochemical, multiplex microsphere, HTS (AID 624483); settings: compound autofluorescence counterscreen, microsphere flow cytometry; active compounds read high

SMILES	fluorescence intensity
CN(Cc1nc2ccccc2s1)C(=O)c1ccc(F)cc1	3850 (inactive)
COc1ccc(CN2CC(C(=O)NC3CCCCC3)CC2=O)cc1 (centres undefined)	4380 (inactive)
O=C(Nc1cccc(C(=O)N2CCCC2)c1)c1ccccc1	23500 (active)
CCCS(=O)(=O)NC(=O)C1(C)CCCN(C(=O)c2cccs2)C1 (centres undefined)	3930 (inactive)
OC[C@@H]1CN(Cc2cccs2)C[C@H](n2cnc3c(NC4CCCC4)ncnc32)O1	4050 (inactive)
CC1CCN(Cc2nc3c(c(=O)n(C)c(=O)n3C)n2CCc2ccccc2)CC1	3630 (inactive)
O=C1c2ccccc2C(=O)N1c1ccccc1S(=O)C(F)(F)F (centres undefined)	2440 (inactive)
COc1ccc(-c2cc3nc(NCCOc4ccccc4)ccn3n2)cc1	4480 (inactive)
CC1Cc2[nH][nH]c(=O)c2C(C2CC2)O1 (centres undefined)	6380 (inactive)
COc1ccccc1CNS(=O)(=O)c1ccc(C)cc1	3200 (inactive)
C#Cc1cc(N2CCN(C(=O)c3ccoc3)CC2)n2nc(-c3cccc(Cl)c3)cc2n1	4220 (inactive)
OC(c1ccccc1)c1nc(-c2cnc3ccccc3c2)cs1 (centres undefined)	3830 (inactive)
Cc1ccc2oc(C(=O)N3CCN(C)C[C@@H]3C(C)C)c(C)c2c1	3260 (inactive)
O=C(Nc1ccccc1C(=O)O)c1ccc(N2C(=O)C3CC=CCC3C2=O)cc1 (centres undefined)	4170 (inactive)
CC1(C)CC(=O)C=C(c2ccccc2CO)C1=O	3370 (inactive)
COc1cccc(OCC(=O)NNC(=O)c2cnccn2)c1	2360 (inactive)
CCN(CC)C(=O)C(=O)c1cn(CC(=O)NCc2ccc3c(c2)OCO3)c2ccccc12	4830 (inactive)
CN1CCCN(S(=O)(=O)c2ccc3c(c2)OCCO3)CC1	22400 (active)
O=[N+]([O-])c1ccc(CN2CC(N3CCC(c4ccccc4)CC3)CS2(=O)=O)cc1 (centres undefined)	4360 (inactive)
Cc1ccc2[nH]c3c(=O)n(CC(=O)NCCc4ccc(Cl)cc4)ncc3c2c1	5710 (inactive)

SMILES	fluorescence intensity
COc1ccc(S(=O)(=O)N2CCCC(C(=O)Nc3ccc(NC(=O)c4ccccn4)cc3)C2)cc1 (centres undefined)	22100 (active)
CCN1CCN(CCCCOc2ccccc2F)CC1	9580 (inactive)
CC(NC(=O)c1ccco1)C(=O)Nc1nc(-c2ccccn2)cs1 (centres undefined)	20700 (active)
COc1ccc(-n2cnnc2SCC(=O)Nc2cccc(S(N)(=O)=O)c2)cc1	5460 (inactive)
CN(C(=O)CN1C(=O)CCSc2ccc(S(=O)(=O)N3CCCC3)cc21)c1ccccc1	5730 (inactive)
COc1ccc(OCC(=O)OCCN(C)C)cc1	2140 (inactive)
CCCCCCCCN1C(=O)[C@H](CC(=O)NCC23CC4CC(CC(C4)C2)C3)C[C@@]2(C(=O)OC)CCCCC=C12	5660 (inactive)
CC(C)(C)C(=O)NC(NC(=S)Nc1ccc(S(N)(=O)=O)cc1)C(Cl)(Cl)Cl (centres undefined)	1960 (inactive)
COc1ccc(-n2c(SCC(=O)OC(C)C)nnc2-c2ccccn2)cc1	23500 (active)
CC1(C)C(C=C(Cl)Cl)C1C(=O)NC(O)C(=O)c1ccccc1 (centres undefined)	3770 (inactive)
O=C(NCc1ccccc1)C1C(=O)N(Cc2ccccc2)C(=O)C1C1(O)CCCC1 (centres undefined)	8420 (inactive)
Cc1ccc(-n2c(O)c(C=NCC3CCCO3)c(=O)[nH]c2=O)c(C)c1 (centres undefined)	6540 (inactive)
CC(=O)Nc1ccc(S(=O)(=O)N2CCN(CCCOc3cc(C)ccc3C)CC2)cc1	11400 (inactive)
CC(=O)Nc1cc(-c2ccccc2F)cn2c(-c3cccc(C(F)(F)F)c3)cnc12	3600 (inactive)
CC1(C)CC(=O)C=C(NCc2ccncc2)C1	16700 (active)
CN1CCN(C(=O)c2ccc(-c3cc4nc(NCc5cccnc5)n(C)c(=O)c4s3)cc2)CC1	3940 (inactive)
Cn1ncc(Br)c1C(=O)NCc1cccs1	23700 (active)
Cc1ccc(NS(=O)(=O)c2c(C)[nH]c(=O)[nH]c2=O)cc1C	10900 (inactive)
Cn1c(=O)c2c(nc(NCCNC(=O)c3ccco3)n2Cc2ccccc2F)n(C)c1=O	5330 (inactive)
CCOC(=O)N1C(=O)C[C@](Sc2ccc(C)cc2)(C(=O)OC)[C@H]1c1ccccc1	5390 (inactive)

SMILES	fluorescence intensity
CCCCC[C@@H]1C=C(C(=O)OCC)[C@H](c2ccccc2)N1S(=O)(=O)c1ccc(C)cc1	6420 (inactive)
CC(=O)c1cc2c(cc1NC(=O)CN1CCCCCC1)OCO2	3760 (inactive)
Nc1scc[n+]1Cc1cccc2cccnc12	3430 (inactive)
COC(=O)c1cc(OC)c(OC)cc1NC(=O)CSc1ccc(C)cc1	25800 (active)
CCOC(=O)C1CCN(S(=O)(=O)c2cc(F)ccc2OC)CC1	4720 (inactive)
O=C(CSc1nccc(=O)[nH]1)Nc1ccc(N2CCOCC2)c(Cl)c1	3800 (inactive)
COc1cccc(C(=O)NC(=O)Nc2nc(C)cc(C(F)(F)F)n2)c1	4900 (inactive)
O=C(Nc1cc(=O)[nH]c2ncnn12)c1ccccc1Cl	16500 (active)
O=C(C[n+]1ccc2c(c1)nnn2-c1ccccc1)c1ccc(Cl)cc1	5380 (inactive)
COc1ccc(CNC2CCCCC2)cc1	22800 (active)
O=C(Nc1cccc(C(=O)NC2CC2)c1)c1ccc(F)c(S(=O)(=O)N2CCOCC2)c1	6040 (inactive)
O=C(CCCN1C(=O)c2ccccc2C1=O)Oc1ccc(Cl)cc1	2140 (inactive)
COc1ccc(OC)c(C(O)c2ncc(-c3cccc(C(F)(F)F)c3)[nH]2)c1 (centres undefined)	3890 (inactive)
O=C(CSCc1ccccc1)Nc1ccccc1	3440 (inactive)
O=C(NC(=S)Nc1ccccc1N1CCCCC1)c1ccc(F)cc1	6710 (inactive)
Cc1cccc(NC(=S)N2CCC(O)CC2)c1C	4400 (inactive)
CSc1cccc(NC(=O)C2CCCN2S(=O)(=O)c2ccc3c(c2)CCC(=O)N3)c1 (centres undefined)	22100 (active)
COc1ccc(C=C2CCC3C(CCCC34OCCO4)C2=O)cc1 (centres undefined)	2890 (inactive)
Cc1nn(Cc2ccccc2)c(C)c1NS(=O)(=O)c1ccccc1	5640 (inactive)
